B1: ENSMUSG00000031028.245|Tub (ssRNA)
RNA: GGGAGUUCUACAGUCCGACGAUCGCUUCGAUAUCCGCAUGCUAGCCCUCCAUUGGGAUGGCACCACUCAUCUGGUGGGCUUGGGAACUCCAAGCUCUUGCCUGUGUGCCAUCUGUGAGAAGCUUCUUGGAGCUGAGACACCAGAGGGAAGCAAAGAGCAUUUAGACAUUGCUUUUUGCUUUGAAAUAGAUAUGUUUGGAAACGCUAAGUAGAAGUUUAAAAAGUAGAGUCAUGUAGAGUCAUGCUUUGAAUAUGUGGGUCAUGCUUUAGAUAUGAAGAGGCUAUGCAGGUAAGGAGGCUGGAUCUCUUGCGGUCGCACUAGUGUGGAAUUCUCGGGUGUCAAGG
B2: ENSMUSG00000028439.189|Fam219a|1:11;21:28 (ssRNA)
RNA: GGGAGUUCUACAGUCCGACGAUCGCUUCGAUAUCCGCAUGCUAACACACACACAUGUACCCGACACACACAUGAGCCUAUCUGUCCAGGGAACCAGAUUGGUGUCCGAGAUGAGGAAAUGGCUGUGGCCUGGGAAAUCAGUGAGAGGCCGCUUGGGAAUGAGAAUGCAGUGGACUGAAAGCACAGCCUGGCCAUCUGGAACCUGGGUUCUGGUCCCAGCCUCGGCAUUCUCCCUGAGCUCCUAAGCAAUUCCCAGGCUUCUCUAGGGCUUCAGUUCUCACAACUGGAAAAUAAAGAGUAGCUGCUCUUGCGGUCGCACUAGUGUGGAAUUCUCGGGUGUCAAGG
B3: ENSMUSG00000031028.94|Tub (ssRNA)
RNA: GGGAGUUCUACAGUCCGACGAUCGCUUCGAUAUCCGCAUGCUAAGCUCUGGUGGUCAGCAGAAAGCACUCCCACUUCAAAAGGGCCCAUUAGGCCCAAAGGGGGUUAGGAGUGGUAGGGAUAGGUGCGUGGCAGGUCCCUGCUAGGAUUGCAGGGGCCUGGCCAUGUGUAUUAGCUGGAGGCUUAGAAUGCUAGCUCAUUUGUUGCUACAGAUUUGCCCAGUGCUUGCACACGUAAGAACCCAGCUCUCAAGGCCAAAUAUCUGAGUGGAUGGGGAUGAUAGGAGUCAUCCAGUAGACUCCCUCUCUUGCGGUCGCACUAGUGUGGAAUUCUCGGGUGUCAAGG
B4: ENSMUSG00000058297.426|Spock2 (ssRNA)
RNA: GGGAGUUCUACAGUCCGACGAUCGCUUCGAUAUCCGCAUGCUAGUGGCAGGCCCCAGGGGUCCAGAAGUUUGUCCCUCUCUAAAACGCUCCCCACCCCAUACUGCUUUUCACCCCACUGAGACCGAGUCCCACAAAGGUAGGCAGAACAGCUGUUCCUGGUGGGGCUGAAGGUUCCCAAGUAGCUUCUAGUUAAGCAAGCUUCGUGUUUCCUCAGGAGCAAGGUCACACAGGUCAGAUUAUUGUCGGUCCUGCGGGCCUCAUCCUUGAAUAAGCUGCCUGCCCAGUUCCUCCAUCCGUGUUCCCUCUUGCGGUCGCACUAGUGUGGAAUUCUCGGGUGUCAAGG
B5: ENSMUSG00000061578.1444|Ksr2 (ssRNA)
RNA: GGGAGUUCUACAGUCCGACGAUCGCUUCGAUAUCCGCAUGCUAAGGAUGGAUGGAUGAGUGAGUGGAUAGGUAGGUAUAUAAAUGGAUGGAUGGGUGAUGGAUGGGUAAAUGAAUGGAUAGGUAUGUGAAUGAAUGGAUGAUGGAUGAAUGGAUGGGUAGGUGGGUAGAUAGGUAUAUGAAUGAAUGGAUGAAUGGAUGGGUGAAUGGAUGGAUAGGUAUGUGAAUAAAUGGAUGGAUGGAUGGAUUGAUUUGUGAAUGAAUGGAUGAAUGGAUGGGUAGGUGGGUGGAUGCAUAGGCAAGUACUCUUGCGGUCGCACUAGUGUGGAAUUCUCGGGUGUCAAGG
B6: ENSMUSG00000061578.1450|Ksr2 (ssRNA)
RNA: GGGAGUUCUACAGUCCGACGAUCGCUUCGAUAUCCGCAUGCUAUAAAUGGAUGGAUGGGUGAUGGAUGGGUAAAUGAAUGGAUAGGUAUGUGAAUGAAUGGAUGAUGGAUGAAUGGAUGGGUAGGUGGGUAGAUAGGUAUAUGAAUGAAUGGAUGAAUGGAUGGGUGAAUGGAUGGAUAGGUAUGUGAAUAAAUGGAUGGAUGGAUGGAUUGAUUUGUGAAUGAAUGGAUGAAUGGAUGGGUAGGUGGGUGGAUGCAUAGGCAAGUAGAUGAAUGAAUAUGUGGGUAGAAGGGUGAGUGGGUGCUCUUGCGGUCGCACUAGUGUGGAAUUCUCGGGUGUCAAGG
B7: ENSMUSG00000061578.1443|Ksr2|85:89;180:184 (ssRNA)
RNA: GGGAGUUCUACAGUCCGACGAUCGCUUCGAUAUCCGCAUGCUAGCAAGUAGGAUGGAUGGAUGAGUGAGUGGAUAGGUAGGUAUAUAAAUGGAUGGAUGGGUGAUGGAUGGGUAAAUGAAUGGAUAGCAUACUGAAUGAAUGGAUGAUGGAUGAAUGGAUGGGUAGGUGGGUAGAUAGGUAUAUGAAUGAAUGGAUGAAUGGAUGGGUGAAUGGAUGGAUAGCAUACUGAAUAAAUGGAUGGAUGGAUGGAUUGAUUUGUGAAUGAAUGGAUGAAUGGAUGGGUAGGUGGGUGGAUGCAUAGGCUCUUGCGGUCGCACUAGUGUGGAAUUCUCGGGUGUCAAGG
B8: ENSMUSG00000061578.1441|Ksr2 (ssRNA)
RNA: GGGAGUUCUACAGUCCGACGAUCGCUUCGAUAUCCGCAUGCUACCAAUCAGGAAGGCAAGUAGGAUGGAUGGAUGAGUGAGUGGAUAGGUAGGUAUAUAAAUGGAUGGAUGGGUGAUGGAUGGGUAAAUGAAUGGAUAGGUAUGUGAAUGAAUGGAUGAUGGAUGAAUGGAUGGGUAGGUGGGUAGAUAGGUAUAUGAAUGAAUGGAUGAAUGGAUGGGUGAAUGGAUGGAUAGGUAUGUGAAUAAAUGGAUGGAUGGAUGGAUUGAUUUGUGAAUGAAUGGAUGAAUGGAUGGGUAGGUGGGCUCUUGCGGUCGCACUAGUGUGGAAUUCUCGGGUGUCAAGG
B9: ENSMUSG00000061578.1439|Ksr2 (ssRNA)
RNA: GGGAGUUCUACAGUCCGACGAUCGCUUCGAUAUCCGCAUGCUAUUGAUUUAGAUGCCAAUCAGGAAGGCAAGUAGGAUGGAUGGAUGAGUGAGUGGAUAGGUAGGUAUAUAAAUGGAUGGAUGGGUGAUGGAUGGGUAAAUGAAUGGAUAGGUAUGUGAAUGAAUGGAUGAUGGAUGAAUGGAUGGGUAGGUGGGUAGAUAGGUAUAUGAAUGAAUGGAUGAAUGGAUGGGUGAAUGGAUGGAUAGGUAUGUGAAUAAAUGGAUGGAUGGAUGGAUUGAUUUGUGAAUGAAUGGAUGAAUGGACUCUUGCGGUCGCACUAGUGUGGAAUUCUCGGGUGUCAAGG
B10: ENSMUSG00000061578.1444|Ksr2|79:83;174:178 (ssRNA)
RNA: B5 RNA with G122C, U123A, A124U, U125A, G126C, G217C, U218A, A219U, U220A, G221C
B11: ENSMUSG00000061578.1445|Ksr2 (ssRNA)
RNA: GGGAGUUCUACAGUCCGACGAUCGCUUCGAUAUCCGCAUGCUAGAUGGAUGAGUGAGUGGAUAGGUAGGUAUAUAAAUGGAUGGAUGGGUGAUGGAUGGGUAAAUGAAUGGAUAGGUAUGUGAAUGAAUGGAUGAUGGAUGAAUGGAUGGGUAGGUGGGUAGAUAGGUAUAUGAAUGAAUGGAUGAAUGGAUGGGUGAAUGGAUGGAUAGGUAUGUGAAUAAAUGGAUGGAUGGAUGGAUUGAUUUGUGAAUGAAUGGAUGAAUGGAUGGGUAGGUGGGUGGAUGCAUAGGCAAGUAGAUGAACUCUUGCGGUCGCACUAGUGUGGAAUUCUCGGGUGUCAAGG
B12: ENSMUSG00000061578.1442|Ksr2 (ssRNA)
RNA: GGGAGUUCUACAGUCCGACGAUCGCUUCGAUAUCCGCAUGCUAAGGAAGGCAAGUAGGAUGGAUGGAUGAGUGAGUGGAUAGGUAGGUAUAUAAAUGGAUGGAUGGGUGAUGGAUGGGUAAAUGAAUGGAUAGGUAUGUGAAUGAAUGGAUGAUGGAUGAAUGGAUGGGUAGGUGGGUAGAUAGGUAUAUGAAUGAAUGGAUGAAUGGAUGGGUGAAUGGAUGGAUAGGUAUGUGAAUAAAUGGAUGGAUGGAUGGAUUGAUUUGUGAAUGAAUGGAUGAAUGGAUGGGUAGGUGGGUGGAUGCUCUUGCGGUCGCACUAGUGUGGAAUUCUCGGGUGUCAAGG
B13: ENSMUSG00000061578.1446|Ksr2 (ssRNA)
RNA: GGGAGUUCUACAGUCCGACGAUCGCUUCGAUAUCCGCAUGCUAUGAGUGAGUGGAUAGGUAGGUAUAUAAAUGGAUGGAUGGGUGAUGGAUGGGUAAAUGAAUGGAUAGGUAUGUGAAUGAAUGGAUGAUGGAUGAAUGGAUGGGUAGGUGGGUAGAUAGGUAUAUGAAUGAAUGGAUGAAUGGAUGGGUGAAUGGAUGGAUAGGUAUGUGAAUAAAUGGAUGGAUGGAUGGAUUGAUUUGUGAAUGAAUGGAUGAAUGGAUGGGUAGGUGGGUGGAUGCAUAGGCAAGUAGAUGAAUGAAUACUCUUGCGGUCGCACUAGUGUGGAAUUCUCGGGUGUCAAGG
B14: ENSMUSG00000061578.1448|Ksr2 (ssRNA)
RNA: GGGAGUUCUACAGUCCGACGAUCGCUUCGAUAUCCGCAUGCUAUAGGUAGGUAUAUAAAUGGAUGGAUGGGUGAUGGAUGGGUAAAUGAAUGGAUAGGUAUGUGAAUGAAUGGAUGAUGGAUGAAUGGAUGGGUAGGUGGGUAGAUAGGUAUAUGAAUGAAUGGAUGAAUGGAUGGGUGAAUGGAUGGAUAGGUAUGUGAAUAAAUGGAUGGAUGGAUGGAUUGAUUUGUGAAUGAAUGGAUGAAUGGAUGGGUAGGUGGGUGGAUGCAUAGGCAAGUAGAUGAAUGAAUAUGUGGGUAGAAGCUCUUGCGGUCGCACUAGUGUGGAAUUCUCGGGUGUCAAGG
B15: ENSMUSG00000061578.1440|Ksr2 (ssRNA)
RNA: GGGAGUUCUACAGUCCGACGAUCGCUUCGAUAUCCGCAUGCUAUAGAUGCCAAUCAGGAAGGCAAGUAGGAUGGAUGGAUGAGUGAGUGGAUAGGUAGGUAUAUAAAUGGAUGGAUGGGUGAUGGAUGGGUAAAUGAAUGGAUAGGUAUGUGAAUGAAUGGAUGAUGGAUGAAUGGAUGGGUAGGUGGGUAGAUAGGUAUAUGAAUGAAUGGAUGAAUGGAUGGGUGAAUGGAUGGAUAGGUAUGUGAAUAAAUGGAUGGAUGGAUGGAUUGAUUUGUGAAUGAAUGGAUGAAUGGAUGGGUACUCUUGCGGUCGCACUAGUGUGGAAUUCUCGGGUGUCAAGG
B16: ENSMUSG00000061578.1451|Ksr2|37:41;132:136 (ssRNA)
RNA: GGGAGUUCUACAGUCCGACGAUCGCUUCGAUAUCCGCAUGCUAGAUGGAUGGGUGAUGGAUGGGUAAAUGAAUGGAUAGCAUACUGAAUGAAUGGAUGAUGGAUGAAUGGAUGGGUAGGUGGGUAGAUAGGUAUAUGAAUGAAUGGAUGAAUGGAUGGGUGAAUGGAUGGAUAGCAUACUGAAUAAAUGGAUGGAUGGAUGGAUUGAUUUGUGAAUGAAUGGAUGAAUGGAUGGGUAGGUGGGUGGAUGCAUAGGCAAGUAGAUGAAUGAAUAUGUGGGUAGAAGGGUGAGUGGGUGGAUGAACUCUUGCGGUCGCACUAGUGUGGAAUUCUCGGGUGUCAAGG

Substitutions are numbered along the chain they refer to. The full ranking holds about 9,900 sequences; the median of “r (bound/input frequency ratio)” is about 0.7, and the highest 2% start at about 6.5. The full list was thinned out, with the highest values kept by preference.

For this experiment, the target named is TDP-43 (Homo sapiens, UniProt Q13148 1-414). As to the kind of experiment: RNA Bind-n-Seq with designed 260-mer pool; 25 mM Tris-HCl, 150 mM KCl, 3 mM MgCl2, BSA (printed 500 mg/mL), 20 units/mL SUPERase IN; pH not stated; 500 nM RNA pool, 1 h, 4 C; TDP-43 5, 50, 500 nM; high values mean tight binding. The following applies: protein: recombinant; tags: SBP (GST cleaved off with PreScission; pGEX-GST-SBP). In outline: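 An in vitro-transcribed pool of 260-nt 3′ UTR oligos (500 nM) was incubated for 1 h at 4 °C with recombinant SBP-tagged TDP-43 at 5, 50 or 500 nM held on streptavidin beads. The buffer contained 25 mM Tris-HCl, 150 mM KCl, 3 mM MgCl2, BSA and SUPERase IN. Biotin-eluted bound RNA was sequenced, and binding, R, is each oligo's normalized read abundance in the bound sample over that in input.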
Chain of TDP-43 (Q13148 whole entry): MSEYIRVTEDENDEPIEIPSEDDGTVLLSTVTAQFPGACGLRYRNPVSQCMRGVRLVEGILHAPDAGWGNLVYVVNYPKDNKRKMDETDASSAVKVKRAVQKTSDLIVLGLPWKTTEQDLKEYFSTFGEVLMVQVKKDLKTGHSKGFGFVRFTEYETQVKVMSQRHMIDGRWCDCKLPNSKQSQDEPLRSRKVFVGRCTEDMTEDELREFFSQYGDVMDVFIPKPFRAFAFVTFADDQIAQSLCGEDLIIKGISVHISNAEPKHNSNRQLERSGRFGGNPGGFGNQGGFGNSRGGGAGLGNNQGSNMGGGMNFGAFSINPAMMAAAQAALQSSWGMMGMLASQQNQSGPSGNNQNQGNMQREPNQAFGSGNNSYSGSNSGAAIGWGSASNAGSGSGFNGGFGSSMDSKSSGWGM
Turning to B1, the binding signal was 2.93 R (bound/input frequency ratio).

On to B2, for which the binding signal was 0.604 R (bound/input frequency ratio).

B3: the binding signal is 0.759 R (bound/input frequency ratio).

Turning to B4, the binding signal is 0.272 R (bound/input frequency ratio).

Regarding B5, the binding signal was 3.7 R (bound/input frequency ratio).

On to B6, for which the binding signal was 4.15 R (bound/input frequency ratio).

Turning to B7, the binding signal was 6.75 R (bound/input frequency ratio).

For B8, the binding signal was 5.22 R (bound/input frequency ratio).

With B9, the binding signal was 6.02 R (bound/input frequency ratio).

As to B10, the binding signal is 5.84 R (bound/input frequency ratio).

Turning to B11, the binding signal was 4.8 R (bound/input frequency ratio).

Consider B12, for which the binding signal was 7.5 R (bound/input frequency ratio).

Turning to B13, the binding signal is 11 R (bound/input frequency ratio).

As for B14, the binding signal is 6.14 R (bound/input frequency ratio).

For the molecule B15, the binding signal is 11.5 R (bound/input frequency ratio).

B16: the binding signal was 5.32 R (bound/input frequency ratio).

The values are drawn from paper PMC12864922, “TDP-43 directly inhibits mRNA accumulation in neurites through modulation of mRNA stability”.
